A word on the Inhibition: it is how much of the control response was suppressed. The low end stands for a weak effect, the high end for a strong effect.

Experimental findings from ChEMBL document CHEMBL1157539, “Thousands of chemical starting points for antimalarial lead identification” (Nature, 2010) are described below.

The test system of this experiment is Plasmodium falciparum. In words: GSK_TCMDC: Inhibition of Plasmodium falciparum 3D7 in whole red blood cells, using parasite LDH activity as an index of growth. Test compounds present at 2uM. The experiment is classed as functional.
`Cc1cc(=O)c(-c2ccc(Oc3cccc(Cl)c3)cc2)c(C)[nH]1` gave an Inhibition of 95%.
For the compound `CN(C)CCN(C)Cc1ccc(-c2cccc(NC(=O)c3ccc(Cl)cc3)c2)cc1.O=C(O)C(F)(F)F`, the Inhibition was determined as 97%.
Turning to `CCCCN(CCCC)Cc1cc2ccccc2cc1O.Cl`, the Inhibition came to 100%.
Regarding `Cl.N#Cc1ccc2c(c1)CCN(CCC1CCC(NC(=O)Nc3cnc4ccccc4c3)CC1)C2` (centres undefined), the Inhibition stood at 93%.
With `Cl.N=C(N)NN=Cc1cc([N+](=O)[O-])ccc1Sc1ccccc1CO`, the Inhibition was found to be 84%.
To `CCCN1CCC=C(c2cccc(Nc3nccc(Nc4cc(OC)ccc4C)n3)c2)C1.Cl` belongs 88%.
`O=C(N[C@@H](CC1CCCCC1)C(=O)NCCN1CCCC1)c1ccc(O)c(-c2ccc(Cl)c(Cl)c2)c1` came in with an Inhibition of 99%.
In the case of `CCCc1cc(C(=O)N[C@@H](Cc2ccccc2)[C@H](O)CNC(C)(C)c2cccc(OC)c2)c(F)c(N2CCCC2=O)c1.O=CO`, the Inhibition is listed as 98%.
`Cc1ccc(C(NC(=O)c2ccccc2)c2ccc3cccnc3c2O)cc1` (centres undefined) displayed an Inhibition of 92%.
Compound `Cc1cccc2nc(-c3cccc(-c4cccc(NC(=O)CNC(=O)c5ccc(O)cc5)c4)c3)[nH]c12` registered an Inhibition of 94%.
Compound `Cc1cc(NC(=O)c2ccco2)ccc1OC1CCN(Cc2ccc(C#N)cc2)CC1.O=C(O)C(F)(F)F` showed an Inhibition of 92%.
To `Cc1cc(Nc2ccncc2)n2nc(C)c(-c3ccc(Cl)cc3)c2n1` belongs 100%; to `CC(=O)Nc1ccc(C(=O)Nc2cccc(-c3cccc(-c4nc5cc(F)ccc5[nH]4)c3)c2)cn1`, 99%.
In turn, `CC(Cl)=CCc1c(C)nc2c(ccc3ccccc32)c1O` displayed an Inhibition of 96%.
